Measured values published in PubChem BioAssay (NCATS).
Results filed as inconclusive are left out. Where a structure was tested more than once in an assay, its records may differ in their call. The source made the active and inactive calls. Calls follow the shape of the dose curve; as a rule, active = well fitted curve in the direction sought with a large enough effect; inconclusive = small, poorly fitted or top-dose-only effect, or another doubt; inactive = no such curve, though single readings can be large; an effect the other way counts as inactive or inconclusive.

How the values were obtained:
MCC-13 = assay: qHTS assay to identify novel small-molecules to repurpose for Merkel cell carcinoma treatment (AID 1296009); details: MCC and control cell lines, CellTiter-Glo viability, 72 h; series mostly up to 46 µM; also: nearly all actives have a fitted effect of over 60% in size
Outline: (§1)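 Cell viability measured by CellTiter-Glo following 72 hr compound treatment at 37 degree celsius, with NPC and MIPE libraries tested in 8- and 11-point concentration series.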

MKL-2 = assay: as above; details: MCC and control cell lines, CellTiter-Glo viability, 72 h; series mostly up to 46 µM
Outline: as §1

C33A = assay: Primary qHTS to identify gynecologic anti-cancer compounds using libraries of approved drugs and bioactive compounds (AID 1345084); details: Gynecologic cancer cell panel viability, ATPlite luminescence, 48 h; series mostly up to 57.5 µM; also: nearly all actives have a fitted effect of over 55% in size
Outline: (§2)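 Cytotoxicity screen measuring ATP content by luciferase luminescence. Each compound is applied at five concentrations for 48 h at 37 C with 5% CO2.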

CAOV3 = assay: as above; details: Gynecologic cancer cell panel viability, ATPlite luminescence, 48 h; series mostly up to 57.5 µM
Outline: as §2

CASKI = assay: as above; details: Gynecologic cancer cell panel viability, ATPlite luminescence, 48 h; series mostly up to 57.5 µM
Outline: as §2

Es-2 = assay: as above; details: Gynecologic cancer cell panel viability, ATPlite luminescence, 48 h; series mostly up to 57.5 µM
Outline: as §2

HeLa = assay: as above; details: Gynecologic cancer cell panel viability, ATPlite luminescence, 48 h; series mostly up to 57.5 µM
Outline: as §2

Hek293T = assay: as above; details: Gynecologic cancer cell panel viability, ATPlite luminescence, 48 h, control line for the selectivity index; series mostly up to 57.5 µM
Outline: as §2

JEG-3 = assay: as above; details: Gynecologic cancer cell panel viability, ATPlite luminescence, 48 h; series mostly up to 57.5 µM
Outline: as §2

OV90 = assay: as above; details: Gynecologic cancer cell panel viability, ATPlite luminescence, 48 h; series mostly up to 57.5 µM
Outline: as §2

SKOV3 = assay: as above; details: Gynecologic cancer cell panel viability, ATPlite luminescence, 48 h; series mostly up to 57.5 µM
Outline: as §2

[1] = Drug repurposing screens with cells derived from glioblastoma tumor samples (AID 1345199); details: GBM patient neurospheres viability, ATP luminescence, 48 h; also: nearly all actives have a fitted effect of over 40% in size
Outline: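 Primary testing used CD133+ neurospheres from four GBM patients, seven concentrations, 48 h exposure and ATP-based viability; confirmation added three slower-growing patient lines.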

WaGa = assay: qHTS assay to identify novel small-molecules to repurpose for Merkel cell carcinoma treatment (AID 1296009); details: MCC and control cell lines, CellTiter-Glo viability, 72 h; series mostly up to 46 µM; also: nearly all actives have a fitted effect of over 60% in size
Outline: as §1

MKL-1 = assay: as above; details: MCC and control cell lines, CellTiter-Glo viability, 72 h; series mostly up to 46 µM
Outline: as §1

UISO = assay: as above; details: MCC and control cell lines, CellTiter-Glo viability, 72 h; series mostly up to 46 µM
Outline: as §1

PA-1 = assay: Primary qHTS to identify gynecologic anti-cancer compounds using libraries of approved drugs and bioactive compounds (AID 1345084); details: Gynecologic cancer cell panel viability, ATPlite luminescence, 48 h; series mostly up to 57.5 µM; also: nearly all actives have a fitted effect of over 55% in size
Outline: as §2

Tov-21-G = assay: as above; details: Gynecologic cancer cell panel viability, ATPlite luminescence, 48 h; series mostly up to 57.5 µM
Outline: as §2

Tov112D = assay: as above; details: Gynecologic cancer cell panel viability, ATPlite luminescence, 48 h; series mostly up to 57.5 µM
Outline: as §2

[2] = at 45.9 µM (top of the series), tumour line B
[3] = at 45.9 µM (top of the series), tumour line D
[4] = at 46.1 µM (top of the series), tumour line C
[5] = at 46 µM (top of the series), tumour line A
[6] = at 20 µM (top of the series), tumour line C
% is scaled to controls: 0 for no effect and ±100 for the full control effect; potency is read from the fitted curve at half-maximal effect.

COC1=CC(=O)C[C@@H](C)[C@]12Oc1c(Cl)c(OC)cc(OC)c1C2=O
inactive: Potency (MCC-13) | Potency (MKL-2) | Potency (C33A) | Potency (CAOV3) | Potency (CASKI) | Potency (Es-2) | Potency (HeLa) | Potency (Hek293T) | Potency (JEG-3) | Potency (OV90) | Potency (SKOV3) | activity, negative = cell killing [1, 2] -17.6% | activity, negative = cell killing [1, 3] -7.65% | activity, negative = cell killing [1, 4] -2.75%

COc1ccc(CCN2CCC(Nc3nc4ccccc4n3Cc3ccc(F)cc3)CC2)cc1
active: Potency (MCC-13) 23.7 µM | Potency (MKL-2) 13.3 µM | Potency (WaGa) 21.1 µM | Potency (HeLa) 28.2 µM

Cc1c(F)c(N2CCNC(C)C2)cc2c1c(=O)c(C(=O)O)cn2C1CC1 (stereo not drawn)
inactive: Potency (MCC-13) | Potency (MKL-1) | Potency (MKL-2) | Potency (UISO) | Potency (WaGa) | Potency (C33A) | Potency (CAOV3) | Potency (CASKI) | Potency (Es-2) | Potency (HeLa) | Potency (Hek293T) | Potency (JEG-3) | Potency (OV90) | Potency (PA-1) | Potency (SKOV3) | Potency (Tov-21-G) | Potency (Tov112D) | activity, negative = cell killing [1, 2] -3.48% | activity, negative = cell killing [1, 3] 3.74% | activity, negative = cell killing [1, 5] -33% | activity, negative = cell killing [1, 4] -2.18%

COCc1c(C(C)C)nc(C(C)C)c(/C=C/[C@@H](O)C[C@@H](O)CC(=O)O)c1-c1ccc(F)cc1
active: Potency (MCC-13) 1.19 µM | Potency (MKL-1) 0.75 µM | Potency (UISO) 0.473 µM | Potency (WaGa) 1.06 µM | Potency (CAOV3) 7.08 µM | Potency (HeLa) 1.78 µM | Potency (OV90) 1.78 µM | Potency (PA-1) 2.82 µM | Potency (Tov-21-G) 7.08 µM | Potency (Tov112D) 3.16 µM
inactive: Potency (CASKI)

CC(C)=CCC1C(=O)N(c2ccccc2)N(c2ccccc2)C1=O
active: Potency (MKL-2) 13.3 µM
inactive: Potency (MCC-13) | Potency (C33A) | Potency (CASKI) | Potency (Es-2) | Potency (HeLa) | Potency (Hek293T) | Potency (JEG-3) | Potency (OV90) | Potency (PA-1) | Potency (SKOV3) | Potency (Tov-21-G) | Potency (Tov112D) | activity, negative = cell killing [1, 4] 3.79%

CC/C(=C(/CC)c1ccc(O)cc1)c1ccc(O)cc1
inactive: Potency (MCC-13) | Potency (MKL-1) | Potency (C33A) | Potency (CASKI) | Potency (Es-2) | Potency (HeLa) | Potency (Hek293T) | Potency (JEG-3) | Potency (OV90) | Potency (PA-1) | Potency (SKOV3) | Potency (Tov-21-G) | Potency (Tov112D) | activity, negative = cell killing [1, 2] -24.8% | activity, negative = cell killing [1, 4] -3.33%
active: Potency ([1]; tumour line A) 14.1 µM

CN(C)CCCOc1nn(Cc2ccccc2)c2ccccc12
31.6 µM (active) and inactive: Potency (PA-1) | Potency (Tov-21-G)
14.1 µM (active) and inactive: Potency (OV90)
22.4 µM (active) and inactive: Potency (SKOV3)
inactive: Potency (MCC-13) | Potency (MKL-1) | Potency (C33A) | Potency (CAOV3) | Potency (CASKI) | Potency (Es-2) | Potency (HeLa) | Potency (Hek293T) | Potency (JEG-3) | Potency (Tov112D) | activity, negative = cell killing [1, 6] -16.8%
active: Potency ([1]; tumour line A) 1.58 µM | Potency ([1]; tumour line D) 7.08 µM

CN1CCC[C@@H]1c1cccnc1
inactive: Potency (MCC-13) | Potency (MKL-1) | Potency (MKL-2) | Potency (UISO) | Potency (WaGa) | Potency (C33A) | Potency (CAOV3) | Potency (CASKI) | Potency (Es-2) | Potency (HeLa) | Potency (Hek293T) | Potency (JEG-3) | Potency (OV90) | Potency (PA-1) | Potency (SKOV3) | Potency (Tov-21-G) | Potency (Tov112D) | activity, negative = cell killing [1, 2] -7.48% | activity, negative = cell killing [1, 3] -12.9% | activity, negative = cell killing [1, 5] -29.1% | activity, negative = cell killing [1, 4] -0.391%

CCOC(=O)OC(C)OC1=C(C(=O)Nc2ccccn2)N(C)S(=O)(=O)c2ccccc21 (stereo not drawn)
inactive: Potency (MCC-13) | Potency (MKL-1) | Potency (MKL-2) | Potency (UISO) | Potency (WaGa) | Potency (C33A) | Potency (CAOV3) | Potency (CASKI) | Potency (Es-2) | Potency (HeLa) | Potency (Hek293T) | Potency (JEG-3) | Potency (OV90) | Potency (PA-1) | Potency (SKOV3) | Potency (Tov-21-G) | Potency (Tov112D) | activity, negative = cell killing [1, 2] -23.8% | activity, negative = cell killing [1, 3] -1.93% | activity, negative = cell killing [1, 4] 20.6%

NC(=NCCCCCCN=C(N)/N=C(\N)Nc1ccc(Cl)cc1)/N=C(\N)Nc1ccc(Cl)cc1
active: Potency (MCC-13) 26.6 µM | Potency (MKL-1) 6.68 µM | Potency (MKL-2) 2.99 µM | Potency (UISO) 9.44 µM | Potency (WaGa) 8.41 µM | Potency (PA-1) 15.8 µM
inactive: Potency (CASKI) | Potency (Es-2) | Potency (JEG-3) | Potency (Tov-21-G) | Potency (Tov112D)

CCCCCCCCCCCCCCCCCC(=O)OCC(O)CO (stereo not drawn)
inactive: Potency (MCC-13) | Potency (MKL-1) | Potency (MKL-2) | Potency (UISO) | Potency (WaGa) | Potency (C33A) | Potency (CAOV3) | Potency (CASKI) | Potency (Es-2) | Potency (HeLa) | Potency (Hek293T) | Potency (JEG-3) | Potency (OV90) | Potency (SKOV3) | Potency (Tov-21-G) | Potency (Tov112D) | activity, negative = cell killing [1, 2] -5.26% | activity, negative = cell killing [1, 3] -15.3% | activity, negative = cell killing [1, 4] 1%

C[C@H](O)C(=O)Nc1c(I)c(C(=O)NC(CO)CO)c(I)c(C(=O)NC(CO)CO)c1I
inactive: Potency (MCC-13) | Potency (MKL-1) | Potency (MKL-2) | Potency (UISO) | Potency (WaGa) | Potency (C33A) | Potency (CAOV3) | Potency (CASKI) | Potency (Es-2) | Potency (HeLa) | Potency (JEG-3) | Potency (PA-1) | Potency (SKOV3) | Potency (Tov-21-G) | Potency (Tov112D) | activity, negative = cell killing [1, 6] 2.37% | activity, negative = cell killing ([1]; at 21.2 µM (top of the series), tumour line B) -6.73% | activity, negative = cell killing ([1]; at 21.2 µM (top of the series), tumour line D) -12.3% | activity, negative = cell killing ([1]; at 21.3 µM (top of the series), tumour line A) -8%

CN(C)C(=S)SC(=S)N(C)C
active: Potency (MCC-13) 2.99 µM | Potency (MKL-2) 3.35 µM | Potency (UISO) 1.19 µM | Potency (C33A) 15.8 µM | Potency (OV90) 7.94 µM | Potency (SKOV3) 11.2 µM | Potency (Tov-21-G) 8.91 µM | Potency (Tov112D) 28.2 µM
inactive: Potency (CASKI) | Potency (Es-2) | Potency (HeLa) | Potency (JEG-3) | activity, negative = cell killing [1, 2] -2.75% | activity, negative = cell killing [1, 3] -2.32% | activity, negative = cell killing [1, 5] -14.5% | activity, negative = cell killing [1, 4] -7.02%
